Measured values taken from PubChem BioAssay AID1159580 (chemical genetic matrix, 2015).
Screen size: about 5,500 compounds; about 2,000 (36%) were called active. About 18% were inconclusive and are not listed. Rule as the data show it: active = normalized growth mostly below about 0.91 (no sharp cut-off); inconclusive = no clear call, values can overlap the other calls; inactive = mostly above about 0.92. The list shows a part of the results.

Assay: chemical genetic growth profiling, strain panel (AID 1159580);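 also: tested at 20 µM; growth read once vehicle control cultures reached saturation at 30 °C; 1 = growth at the plate median or of vehicle wells; lower values mean less growth of the strain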
Conditions: S. cerevisiae deletion strains, growth OD
[1] = locus YAL013W, strain DEP1, active compounds read low
[2] = locus YBR229C, strain ROT2, active compounds read low
[3] = locus YDL101C, strain DUN1, active compounds read low
[4] = locus YDR150W, strain NUM1, active compounds read low
[5] = locus YEL061C, strain CIN8, active compounds read low
[6] = locus YGR078C, strain PAC10, active compounds read low
[7] = locus YHR030C, strain SLT2, active compounds read low
[8] = locus YHR087W, strain rtc3, active compounds read low
[9] = locus YJL187C, strain SWE1, active compounds read low
[10] = locus YJR043C, strain POL32, active compounds read low
[11] = locus YJR075W, strain HOC1, active compounds read low
[12] = locus YKL190W, strain CNB1, active compounds read low
[13] = locus YLR039C, strain RIC1, active compounds read low
[14] = locus YLR058C, strain SHM2 (second series), active compounds read low
[15] = locus YLR085C, strain ARP6, active compounds read low
[16] = locus YLR262C, strain YPT6, active compounds read low
[17] = locus YML094W, strain GIM5, active compounds read low
[18] = locus YMR219W, strain ESC1, active compounds read low
[19] = locus YMR263W, strain SAP30, active compounds read low
[20] = locus YMR307W, strain GAS1, active compounds read low
[21] = locus YNL153C, strain GIM3, active compounds read low
[22] = locus YNL298W, strain CLA4 (second series), active compounds read low
[23] = locus YNL322C, strain KRE1, active compounds read low
[24] = locus YNR030W, strain Alg12, active compounds read low
[25] = locus YPL055C, strain LGE1, active compounds read low
[26] = locus YPL241C, strain CIN2, active compounds read low
[27] = locus YPR135W, strain CTF4, active compounds read low

Measured: normalized growth

COC(=O)c1cc([N+](=O)[O-])ccc1NC(C)=O
inactive: [1] 0.986 | [2] 1 | locus YCL061C, strain MRC1, active compounds read low 0.997 | [3] 1.01 | locus YDL134C, strain PPH21, active compounds read low 1.01 | [4] 0.989 | [5] 0.989 | [6] 1 | locus YGR229C, strain SMI1, active compounds read low 1 | [7] 0.929 | [8] 1.02 | [9] 0.998 | [10] 0.994 | [11] 1.03 | [12] 0.995 | [13] 1.05 | [14] 0.996 | [15] 0.977 | [16] 1.03 | [17] 1.02 | [18] 0.999 | [19] 0.979 | [20] 0.998 | locus YNL128W, strain TEP1, active compounds read low 1.01 | [21] 0.986 | [22] 0.958 | [23] 1.01 | [24] 1 | [25] 0.983 | [26] 1.03 | [27] 0.992

O=[N+]([O-])c1ccc2nc(N3CCNCC3)ccc2c1
inactive: [1] 0.999 | locus YAL040C, strain CLN3, active compounds read low 0.985 | locus YCL061C, strain MRC1 (second series), active compounds read low 0.995 | [4] 0.994 | locus YDR363W, strain ESC2, active compounds read low 1.04 | locus YER002W, strain NOP16, active compounds read low 1.01 | [6] 1 | [20] 1 | locus YNL175C, strain NOP13, active compounds read low 1 | locus YNL197C, strain WHI3, active compounds read low 1 | locus YNL224C, strain SQS1, active compounds read low 1.01 | locus YOR083W, strain WHI5 (second series), active compounds read low 1.01 | [26] 1.01

O=[N+]([O-])c1ccc(SC2=NCCN2)c(Cl)c1
inactive: [1] 0.994 | [2] 1 | [3] 0.987 | [4] 0.985 | [5] 0.978 | [6] 0.987 | [7] 1.03 | [8] 1.01 | [9] 0.98 | [10] 0.964 | [11] 0.952 | [12] 0.994 | [13] 1 | [14] 0.992 | [15] 0.965 | [16] 1 | [17] 0.972 | [18] 0.977 | [19] 1.01 | [21] 1.02 | [22] 1.03 | [23] 0.984 | [24] 0.995 | locus YOL006C, strain TOP1, active compounds read low 1 | [25] 1.03 | [26] 0.985 | [27] 1.09
